The whole screen tested about 7,900 compounds, of which about 400 (5.1%) showed an effect of 50% or more. This excerpt belongs to a sample that is enriched for strong results.
Biological target: Parkinson's disease protein 7 (PARK7/DJ1) (human, UniProt Q99497)
Experiment: primary screen, percent inhibition; read as competition with a fluorescent probe by fluorescence polarization; higher = more effect of the substance
Conditions: 100 µM
Method: The screen was conducted using the conditions as described above in 1536-well plates (Corning 3724) with a reaction volume of 8 μL per well. The compound library containing 7887 covalent fragments was purchased at Enamine Ltd. and received as 100 mM DMSO stocks in 384 well LDV Echo plates (Labcyte LP-0200). Stock solutions of 0.26 μM PARK7 and 80 nM JYQ-107 were prepared. Using a Labcyte Echo550 acoustic dispenser, 8 nL of the DMSO stock solution of the library compounds was transferred from the source plates into the empty 1536-well screening plates to obtain a 100 μM final compound concentration. Next, PARK7 (6 μL, final concentration 0.2 μM) was dispensed using a Biotek MultiflowFX liquid dispenser and incubated for 2 h, followed by dispensing the probe JYQ-107 (2 μL, final concentration 20 nM). After 2 h incubation, the FP signal was recorded on a BMG Labtech PHERAstar plate reader (λex/em 480/520 nm). The relative loss of FP signal compared with reference controls was used to calculate the remaining enzyme activity.

Sequence of Parkinson's disease protein 7 (PARK7/DJ1) (Q99497 whole entry, looked up): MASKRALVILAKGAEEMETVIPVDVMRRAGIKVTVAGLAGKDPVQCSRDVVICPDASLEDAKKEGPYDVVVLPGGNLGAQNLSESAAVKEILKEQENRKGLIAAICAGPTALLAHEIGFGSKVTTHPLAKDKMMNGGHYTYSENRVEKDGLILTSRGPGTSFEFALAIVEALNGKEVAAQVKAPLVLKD

In order of falling Inhibition %:
1. O=C(CCl)c1ccc(F)c(C(=O)CCl)c1  100%
2. O=C(CCl)c1ccc(F)c(Cl)c1  99.2%
3. CCC(C)c1ccc(NC(=O)CCl)cc1 (stereo not drawn)  99.1%
4. O=C(CCl)C1CCOCC1  99%
5. CCN(c1ccc(NC(=O)CCl)cc1)C(C)C.Cl  98.6%
6. O=C(Cc1ccc2c(c1)COC2)Nc1cccc(S(=O)(=O)F)c1  97.6%
7. C=CC(=O)Nc1cnn2ccccc12  97%
8. O=C(CCl)C1CCC(F)(F)CC1  96.8%
9. O=C(Nc1cccc(S(=O)(=O)F)c1)c1ccoc1C(F)(F)F  96.8%
10. Cc1cc(C(=O)Nc2cccc(S(=O)(=O)F)c2)c(C(F)(F)F)o1  96.8%
11. CC(C)c1ccc(NC(=O)CCl)cc1  95.8%
12. O=C(Cc1ccc2c(c1)CCO2)Nc1cccc(S(=O)(=O)F)c1  94.3%
13. O=C(Nc1ccccc1)NN(C(=O)CCl)c1ccccc1  93.5%
14. CN(C(=O)CCl)c1ccc([N+](=O)[O-])cc1  93.5%
15. O=C(Nc1cccc(S(=O)(=O)F)c1)c1sccc1OC(F)F  93.1%
16. Cc1csc(N(C(=O)CCl)c2ccccc2)n1  87.3%
17. CC(C)c1nc2c(n1C)CCN(c1cccnc1C#N)C2  87%
18. N#Cc1ccc(C(=O)O)c(=O)[nH]1  83.7%
19. CC(=O)NCCc1cc(C(=O)CCl)ccc1F  83.3%
20. Nc1cccnc1S(=O)(=O)F  81.4%
21. CC(=O)NCCc1ccc(C(=O)CCl)cc1F  81.3%
22. O=C(CCl)C1CCCN1C(=O)C(F)(F)F (stereo not drawn)  80.8%
23. CN(C(=O)CCl)c1ccccc1  79.7%
24. NC(=O)CCN(C(=O)CCl)c1ccccc1  67.4%
25. O=C(O)CC1CC(=O)N1 (stereo not drawn)  65.7%
26. O=C(Cc1cccc(C(F)F)c1)Nc1cccc(S(=O)(=O)F)c1  52%
27. O=C(CCl)Nc1ccc2[nH]c(C(F)(F)F)nc2c1  45%
28. Nc1ccccc1S(=O)(=O)F  44.7%
29. CCN(C(=O)CCl)c1ccccc1  44.6%
30. Cc1nc2c(C(=O)Nc3cccc(S(=O)(=O)F)c3)cccc2o1  43.6%
31. CCN(CC)C(=O)c1ccc(NC(=O)CCl)cc1  43.2%
32. CSc1ccc(C(=O)CCl)cc1NC(C)=O  37.7%
33. NC(=O)CCN(C(=O)CCl)c1ccc(F)cc1  37.5%
34. O=C(CCl)Nc1ccc([N+](=O)[O-])cc1  32.8%
35. C=CC(=O)Nc1cc2ccccn2n1  30.2%
36. O=C(CCl)NC(=O)Nc1ccccc1  28.5%
37. N#Cc1ncccc1N1CCc2ccccc2C1  26.9%
38. C=CC(=O)N1CCC(CNC(C)=O)CC1  25%
39. Cc1cc(C(=O)CCl)ccc1F  24.6%
40. O=C(CCl)NCCc1ccc(Cl)cc1Cl  23.1%
41. O=C(CCl)c1ccc(F)c(F)c1  22.1%
42. CC(C)c1ccc(CCNC(=O)CCl)cc1  22%
43. N#Cc1ncccc1N1CCC=C(F)C1  20.1%
44. C=CC(=O)NCc1cnn2ccccc12  19.8%
45. C=C(Cl)CSc1nc(N)cc(N)n1  18.5%
46. Cc1ccc([N+](=O)[O-])cc1NC(=O)CCl  18.4%
47. N#CC(c1ccccc1)N1CCN(C(=O)CCl)CC1 (stereo not drawn)  18.3%
48. O=C(CCl)Nc1cccc(S(=O)(=O)N=C2CCCN2)c1  18.3%
49. CC1(C)CCC(OS(C)(=O)=O)CC1  16.9%
50. CCC(C)c1ccccc1NC(=O)CCl (stereo not drawn)  16.8%
51. C=CC(=O)N1CCc2nc(-c3ccccc3)sc2C1  16.7%
52. N#CN(Cc1ccno1)c1ccc(F)cc1  15.5%
53. N#CCCN(C(=O)CCl)c1ccccc1  14.9%
54. O=C(CCl)N1CCCC2CCCCC21 (stereo not drawn)  14.1%
55. Cc1ccc2cccc(OC(=O)N3CCCC3)c2n1  13.5%
56. CC1(C)OC1c1ccccc1 (stereo not drawn)  13.4%
57. C=CC(=O)NCc1ccc(CN2CCCCCC2)cc1  13.2%
58. COc1ccc(N2CCN(CC3CO3)CC2)cc1 (stereo not drawn)  12.9%
59. NC(=O)C1CCCCN1C(=O)CCl (stereo not drawn)  12.3%
60. C=CC(=O)Nc1ccc2c(c1)COC2  11.5%
61. C=CC(=O)N1CCOc2ccc(F)cc2C1  11.2%
62. Cc1ccsc1-c1nnc(NC(=O)CCl)o1  10.8%
63. O=C(CCl)N(Cc1ccccc1)c1ccccc1  10.7%
64. O=C(CCl)NC1CCOCC1  10.5%
65. O=C(CCl)NN(c1ccccc1)c1ccccc1  10.3%
66. Cc1nc(C#N)c(N)nc1Cl  10.2%
67. CC(C)Cc1ccc(C(C)NC(=O)CCl)cc1 (stereo not drawn)  9.76%
68. CCN(Cc1ccc(Cl)s1)C(=O)CCl  9.61%
69. Cl.Cl.O=C(O)C1CCN(C(=O)C=Cc2nc3ccccc3s2)C1 (stereo not drawn)  9.53%
70. Cc1cccc(N(Cc2ccccc2)C(=O)CCl)c1  9.42%
71. C=CC(=O)NCc1ccc2c(c1)CCO2  9.41%
72. C=CC(=O)Nc1cccc(C(F)(F)F)c1  9.31%
73. CN(C(=O)CCCl)c1ccccc1  9.16%
74. COCc1ncsc1C(=O)Nc1cccc(S(=O)(=O)F)c1  8.52%
75. O=C(CCl)Nc1ccccc1-c1ccccc1  8.41%
76. COC1CS(=O)(=O)CC1Cl (stereo not drawn)  8.34%
77. O=C(O)[C@H]1CCCN1C(=O)C=Cc1ccccc1F  8.2%
78. O=C(CCl)NCC1CCOC1 (stereo not drawn)  8.14%
79. N#CC(=Cc1ccc(N)cc1)C(N)=O  8.09%
80. CS(=O)(=O)OCC1(C#N)CCCCC1  8.05%
81. C=CC(=O)NC1CC2(COC(C)C2)C1 (stereo not drawn)  8.04%
82. CCC(C)c1ccc(-c2csc(NC(=O)CCl)n2)cc1 (stereo not drawn)  8.03%
83. Cn1c(=O)c2c(ncn2CCS(=O)(=O)F)n(C)c1=O  7.95%
84. O=C(O)c1ccc(C2OCCO2)cc1  7.82%
85. N#Cc1ccc(C(=O)O)[nH]1  7.43%
86. COc1ccc(S(=O)(=O)n2ccc(C)n2)cc1  7.42%
87. N#Cc1ncn(CCC(=O)NCc2ccc(F)cc2)n1  7.22%
88. O=C1CC(c2ccccc2)N1 (stereo not drawn)  7.05%
89. Cc1ccoc1C(=O)Nc1cccc(S(=O)(=O)F)c1  7.02%
90. N#Cc1ncccc1S(N)(=O)=O  6.94%
91. CC(C)CNc1oc(Cc2ccccc2)nc1C#N  6.85%
92. CC(C)c1ccc(C(C)NC(=O)CCl)cc1 (stereo not drawn)  6.77%
93. Cc1[nH]c(C#N)cc1C(=O)O  6.7%
94. COc1cc(C)c(C)cc1S(=O)(=O)n1cccn1  6.67%
95. O=C(CCl)N1c2ccccc2Sc2ccc(Cl)cc21  6.3%
96. C=CC(=O)Nc1cccc(C(F)F)c1  6.09%
97. N#CC1CC2(CC(=O)N2)C1 (stereo not drawn)  5.93%
98. CC(C)CN1CCN(c2ccc(C#N)nc2)C(C)C1=O (stereo not drawn)  5.84%
99. CSc1cc(C(=O)CCl)ccc1NC(C)=O  5.59%
100. CC1CCCCC1NC(=O)Cn1cnc(C#N)n1 (stereo not drawn)  5.45%
101. CCn1cc(CCCl)cn1  5.4%
102. C=CC(=O)NCC1CCC(F)(F)CC1  5.38%
103. CCCC(=O)NC1CCCN(c2ccc(C#N)nc2)C1 (stereo not drawn)  5.26%
104. Cc1ccnc(S)n1.Cl  5.09%
105. O=C(CCl)NCc1ccc(C(=O)N2CCCC2)cc1  4.96%
106. NS(=O)(=O)c1cccc(NC(=O)Oc2ccccc2)c1  4.87%
107. CCc1nccn1S(=O)(=O)c1cc(Cl)c(C)cc1OC  4.53%
108. C=CC(=O)NCc1noc2c1CCCC2  4.47%
109. C=CC(=O)NCC1(C)CCOCC1  4.38%
110. C=CC(=O)Nc1cccc(OC(F)F)c1  4.3%
111. N#Cc1c(Cl)nc2sccn12  4.22%
112. Cc1nc(C=CC(=O)N2CCc3sccc3C2)cs1  4.01%
113. Cn1cc(C=CC(=O)N2CCc3ccccc32)cn1  3.76%
114. O=C1CC2(CCNCC2)N1  3.72%
115. O=c1[nH]c(-c2cccs2)no1  3.67%
116. CN1CN=C(S)NC1  3.57%
117. C=CC(=O)Nc1cc(F)ccc1C  3.57%
118. O=C1CC(Cc2ccccc2)N1 (stereo not drawn)  3.33%
119. C=CC(=O)NC(=O)NC12CC3CC(CC(C3)C1)C2  3.27%
120. Oc1ccnc(S)n1  2.99%
121. C=CC(=O)NC[C@H]1CC[C@H](c2ccccc2)O1  2.73%
122. C=CC(=O)NCC1CCC2(COC(C)C2)O1 (stereo not drawn)  2.62%
123. O=c1onc(-c2ncccn2)n1Cc1ccc(Cl)s1  2.32%
124. C#CCN(c1cnc(C#N)cn1)C1CCCC1  1.73%
125. CC(NC(=O)Cn1cnc(C#N)n1)c1ccc(F)cc1F (stereo not drawn)  1.26%
126. O=C(CCl)NNC(=O)C1CC1  1.1%
127. O=C1CC2(CCN(Cc3ccc(Cl)cc3Cl)CC2)N1  -1.16%
128. Cc1cc(C)n(CC2CCCN2C2CC(C)OC2=O)n1 (stereo not drawn)  -2.43%
129. O=C(CCl)Nc1nc2c(F)c(F)c(F)cc2s1  -4.93%
